Assay outcomes as filed in PubChem BioAssay.
This excerpt belongs to a sample that is enriched for hits.
DT40 TDP1 no CPT = qHTS for Inhibitors of human tyrosyl-DNA phosphodiesterase 1 (TDP1): qHTS in cells in absence of CPT; DT40 Tdp1-/- hTDP1 cells, no CPT, ATP luminescence, 48 h; Potency, µM (series often up to 46.2 µM), for the others: at the top dose activity change, negative = growth inhibition, hits mostly inhibitors; 15% of 420,000 active; AID 686978, 2013; also: potency is read from the fitted curve at half-maximal effect; nearly all actives have a fitted effect of over 55% in size
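Readout: luminescence from CellTiter-Glo after 30 min in the dark at RT. Cells: DT40 Tdp1-/- with stable hTDP1, 400/well. Exposure: compounds alone, ≥48 hr, 37 °C.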
12-LOX inh = blocks human arachidonate 12S-lipoxygenase; AID 1671190; purified 12hLO, xylenol orange hydroperoxide absorbance; Potency, µM (titrated, usually from 108 µM), inactives show at the highest dose activity change, negative = inhibition, hits mostly inhibitors; 1.1% of 580,000 active; P18054; also: potency is read from the fitted curve at half-maximal effect
Target sequence (P18054 whole entry, looked up): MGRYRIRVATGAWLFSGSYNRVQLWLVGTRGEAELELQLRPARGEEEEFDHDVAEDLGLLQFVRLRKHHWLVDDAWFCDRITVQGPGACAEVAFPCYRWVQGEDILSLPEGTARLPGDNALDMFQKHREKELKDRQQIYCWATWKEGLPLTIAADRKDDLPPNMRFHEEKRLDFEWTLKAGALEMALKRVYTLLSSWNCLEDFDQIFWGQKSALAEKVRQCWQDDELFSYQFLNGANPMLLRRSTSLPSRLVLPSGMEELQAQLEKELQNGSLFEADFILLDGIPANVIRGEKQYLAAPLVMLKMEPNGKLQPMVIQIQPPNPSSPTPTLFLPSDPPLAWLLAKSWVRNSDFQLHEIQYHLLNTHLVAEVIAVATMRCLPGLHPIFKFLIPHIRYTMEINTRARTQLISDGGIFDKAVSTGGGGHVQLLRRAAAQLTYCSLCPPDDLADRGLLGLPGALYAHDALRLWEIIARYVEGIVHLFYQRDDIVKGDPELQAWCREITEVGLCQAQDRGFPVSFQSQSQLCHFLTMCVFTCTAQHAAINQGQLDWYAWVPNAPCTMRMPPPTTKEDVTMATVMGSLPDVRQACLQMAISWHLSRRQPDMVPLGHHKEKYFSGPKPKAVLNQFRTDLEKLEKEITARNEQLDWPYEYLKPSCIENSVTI
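Purified human 12hLO (150 nM final) in 25 mM Hepes, 0.01% Triton X-100, pH 7.0 was preincubated 15 min at room temperature with compound. Then 40 uM arachidonic acid was added, 30 min. Hydroperoxide was read by Fe-XO absorbance ratio 573/405 nm.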
IL1B secr inh = blocks inflammasome-driven IL-1 beta release. THP-1 LPS/ATP IL-1B secretion, AlphaLISA, 16 h; hits give low values. 4.7% of 360,000 active. activity change, % at 57.5 µM; in the data active = activity change below about -50%; inconclusive = mostly about -30% to -49%
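Secreted IL-1B measured by AlphaLISA bead assay after 16 h compound exposure of THP-1 cells; compounds (final up to 57.5 uM) added 1 h before LPS (250 ng/mL) and ATP (1.25 mM) stimulation; lower signal means less secretion.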
HT1080NT lethal = kills 2HG-producing HT-1080-NT fibrosarcoma cells. 1.6% of 360,000 active. Potency, µM (series often up to 46.1 µM), without a hit: top-dose activity, negative = less viability, usual class: cytotoxic. HT-1080-NT fibrosarcoma viability, CellTiter-Glo ATP luminescence, 48 h;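 also: NT is the 2HG producing partner of a matched IDH1 knockdown line; potency is read from the fitted curve at half-maximal effect; 0% = DMSO-treated cells and -100% = media-only wells without cells; nearly all actives have a fitted effect of over 55% in size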
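Luminescent CellTiter-Glo readout after 48 hours of compound exposure at 37 degrees C defined viability of HT-1080-NT cells. Activity was normalized to DMSO wells and cell-free media wells; concentration-response curves were fitted and assigned curve classes.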
HT1080 IDH1KD tx = HT-1080 IDH1 knockdown cell toxicity (counter line). AID 686971. 2% of 360,000 active. HT-1080 IDH1 knockdown viability, ATP luminescence, 48 h. Potency, µM (top dose mostly 46.1 µM), for the others: at the highest dose activity, negative = toxicity, most hits filed as cytotoxic;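 also: potency is read from the fitted curve at half-maximal effect; 0% = DMSO wells and -100% = cell-free medium wells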
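HT-1080-IDH1KD cells (IDH1 knocked down), 750/well in RPMI with 5% FBS, treated with compound 48 h at 37 degrees C. Viability by CellTiter-Glo luminescence, normalised to DMSO and no-cell wells; concentration-response curves classed.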
DT40 TDP1 CPT = growth inhibition of DT40 Tdp1-/-;hTDP1 cells with camptothecin (screen for TDP1 inhibitors); chicken DT40 Tdp1-/-;hTDP1 cells + 20 nM CPT, ATP luminescence, 48 h; 12% of 420,000 active; Potency, µM (series often up to 46.2 µM), for inactives: top-dose activity change, negative = growth inhibition, actives largely listed as inhibitors; also: potency is read from the fitted curve at half-maximal effect; nearly all actives have a fitted effect of over 55% in size
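Chicken DT40 Tdp1-/- cells complemented with human TDP1, 400 cells/well, exposed to compounds plus 20 nM camptothecin for at least 48 h at 37 C; viability read as ATP content by CellTiter-Glo luminescence.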
Numbers without * were called inactive; i = inactive; ? = inconclusive; · = no result shown; ! = repeats disagree; [ ] = dose if it differs, or a comment. Unless noted, calls follow the shape of the dose curve; as a rule, active = well fitted curve in the direction sought with a large enough effect; inconclusive = small, poorly fitted or top-dose-only effect, or another doubt; inactive = no such curve, though single readings can be large; an effect the other way counts as inactive or inconclusive. Unless noted, % is scaled to controls: 0 for no effect and ±100 for the full control effect.

SMILES	DT40 TDP1 no CPT	12-LOX inh	IL1B secr inh	HT1080NT lethal	HT1080 IDH1KD tx	DT40 TDP1 CPT
CC(C)NC(=O)OC[C@H]1C[C@@H]2CCN1C[C@@H]2c1cc(C2CCCCC2)nn1C	·	-21.6%[176 µM]	·	·	·	·
O=c1[nH]c(=S)[nH]c(O)c1N=Nc1cccc(S(=O)(=O)N2CCOCC2)c1	-14.9%	39.8µM*	6.9	0.0%	1.6%	-18.5%
COc1cc2c(cc1OCc1ccccc1)NC(=O)C21CCN(c2cnccn2)CC1	·	-0.5%[176 µM]	·	·	·	·
O=C1NC(=O)C(CCc2ccncc2)(Cc2ccc3c(c2)OCO3)C(=O)N1CCc1ccccc1 (configuration not stated)	20.6µM*	-5.4%	-14.7	-4.2%	?	?
CCN(CC)C(=O)c1ccc(NC(=O)c2ccc(N3CCCC3=O)cc2)cc1	-4.4%	341.5%	-13.9	2.1%	9.7%	9.4%
Cc1ccc(NC(=O)c2ccc(C)c(S(=O)(=O)N3CCCCC3)c2)nc1	?	-24.3%	-8.0	-12.9%	-10.8%	-22.3%
O=C(O)C1=NOC2CN(Cc3cccc(Br)n3)CC12 (configuration not stated)	·	-16.8%[6.33 µM]	·	·	·	·
Cc1ccccc1CN1C(=O)CN=C(c2ccccc2)c2cc(Cl)ccc21	18.4µM*	-14.6%	·	·	·	?
O=C(COc1ccc(F)cc1)N1CCN(Cc2cc(=O)n3nc(-c4ccc(F)cc4)sc3n2)CC1	·	-13.6%	·	·	·	·
CCCCn1c(=O)c(C(=O)NC(C)c2ccccc2)c(O)c2ccccc21 (configuration not stated)	?	0.0%	-6.0	15.3%	16.6%	?
CC(C)c1ccc(NC(=O)c2ccc(F)c(S(=O)(=O)N3CCc4ccccc4C3)c2)cc1	5.17µM*	?	·	·	·	4.61µM*
Cc1cc(OCC(=O)N2CCN(Cc3nc(N)c4ccccc4n3)CC2)ccc1C(C)C	·	25.5%	·	·	·	·
CC1Cc2ccccc2N1Cc1cccc(S(=O)(=O)N(C)C)c1 (configuration not stated)	?	-1.3%	-1.0	-26.6%	-23.0%	?
CCOC(=O)[C@]12Cc3cc(Cl)ccc3[C@H]1N(C)C(=O)c1ccccc12	?	-35.1%	-62.4*	3.3%	1.5%	?
Cc1ccc2c(c1)c(C1=c3ccccc3=NC1=O)c(O)n2C	2.06µM*	77.4%	-14.9	0.0%	-3.6%	4.61µM*
C=C(C)CN1CC[C@@]23c4c5ccc(O)c4O[C@H]2c2[nH]c4ccccc4c2C[C@]3(O)[C@@H]1C5	26.6µM*	14.8%	·	·	·	-104.8%
CCCCn1c(N)c(C(=O)NCCN2CCOCC2)c2nc3ccccc3nc21	23.1µM*	-19.0%	-54.2*	?	?	14.6µM*
Cn1nc(C2CCCCC2)cc1[C@H]1CN2CC[C@H]1C[C@@H]2CNC(=O)Nc1ccccc1	·	-5.6%[176 µM]	·	·	·	·
CC(C)(C)CN1CCCC2(CC(c3cccnc3)=NO2)C1 (configuration not stated)	·	3.2%[12.5 µM]	·	·	·	·
CN1CCN(C(=O)Cc2c[nH]c3ncc(-c4ccnn4C)cc23)CC1	·	4.9%[176 µM]	·	·	·	·
Nc1c(C(=O)NCCN2CCOCC2)c2nc3ccccc3nc2n1Cc1ccccc1	23.1µM*	?	·	-5.8%	-4.5%	?
CC(=O)OC12COC1CC(O)C1(C)C(=O)C(O)C3=C(C)C(O)CC(O)(C(OC(=O)c4ccccc4)C21)C3(C)C (configuration not stated)	1.03µM*	-21.5%	33.8	?	?	1.16µM*
O=C(O)CCCc1ccc(N(CCCl)CCCl)cc1	0.651µM*	?	-1.3	-6.5%	1.1%	0.461µM*
O=[N+]([O-])c1oc2ccc3ccccc3c2c1CCO	0.517µM*	?	31.8	?	?	0.411µM*
COc1cc(CCC(=O)N2CCC3(CC2)NCc2ccccc2-n2ccnc23)on1	·	-1.0%	·	·	·	·
SMILES	DT40 TDP1 no CPT	12-LOX inh	IL1B secr inh	HT1080NT lethal	HT1080 IDH1KD tx	DT40 TDP1 CPT
CC(C)NC(=O)NC[C@H]1C[C@@H]2CCN1C[C@@H]2CN1CCCCC1	·	22.8%[176 µM]	·	·	·	·
COc1ccc(S(=O)(=O)N2[C@H]3CC[C@@H]2c2cncnc2C3)cc1	·	-10.9%	·	·	·	·
Cc1ccccc1OCC(=O)N1CCN(Cc2nc(N)c3ccccc3n2)CC1	·	5.4%	·	·	·	·
Cn1c(NN=O)nc2ccccc21	?	-0.8%	120.7	?	4.61µM*	?
Nc1c(C(=O)OCc2ccccc2)c2nc3ccccc3nc2n1Cc1cccs1	?	0.0%	-90.1*	?	?	?
COc1ccc(CN2CCN(C(=O)Cc3ccccc3)CC2)cc1OC	0.4%	?	6.1	-2.7%	-0.2%	-23.9%
C=C[C@H]1CN2CC[C@H]1C[C@@H]2CNCc1ccc2c(c1)OCO2	·	101.0%[176 µM]	·	·	·	·
Cc1ccc(OP2(=O)Nc3cc(C)c(C)cc3S2)cc1 (configuration not stated)	?	20µM*	-68.8*	?	?	?
CCCN1CCc2cccc3c2C1Cc1ccc(O)c(O)c1-3 (configuration not stated)	-89.3%	?	·	·	·	3.66µM*
CCCNc1oc(-c2cccc3ccccc23)nc1C#N	-26.7%	?	-14.6	-4.6%	-16.3%	-23.3%
COc1ccc(Nc2nc(NC(C)C)nc3ccsc23)cc1OC	18.4µM*	-2.0%	-89.1*	?	-26.2%	18.4µM*
COc1ccc(O)c2c(=O)c3c(OC)cc4c(c3oc12)C1C=COC1O4 (configuration not stated)	0.92µM*	28.2%	20.6	?	2.9%	1.3µM*
CN1CCCCC12Cc1ccccc1CN(C(=O)Cc1ccccc1)C2 (configuration not stated)	·	10.1%[6.33 µM]	·	·	·	·
C=C1CC[C@@]2(O)[C@H]3Cc4ccc(O)c5c4[C@@]2(CCN3CC2CC2)[C@H]1O5	0.6%	·	-0.2	-15.6%	8.8%	1.3%
O=C(N/N=C/C1C(=O)NC(=S)N(c2ccccc2)C1=O)c1cc(Br)c(O)c(Br)c1 (configuration not stated)	?	?	31.3	-13.9%	-0.3%	16.4µM*
CCOc1ccc(NC(=O)c2ccc(NC(=O)COC(=O)Cc3ccccc3)cc2)cc1	-1.9%	0.1%	-11.7	-0.3%	-1.7%	-5.9%
O=C1c2ccccc2-c2cc3ccccc3cc21	?	?	-9.3	4.9%	-1.7%	-24.7%
Oc1cc(O)cc(/C=C/c2ccc(O)cc2O)c1	?	·	-3.8	?	?	?
COC(=O)c1ccc(Cl)cc1NC(=O)N(Cc1ccc(C)o1)C1CCN(Cc2ccccc2)CC1	·	-23.6%	·	·	·	·
